# According to PubChem BioAssay (EPA / NIEHS):
# Activity calls are given as the source filed them. The calls were made as follows: active = hit-call score of the fitted dose curve at least 0.9, where 1 is the maximum; inactive = score below 0.9.
# Key:
# [1] = read-out: Tissue Factor, F3 (gene 2152); test: BSK_CASM3C_TissueFactor: BioMAP Diversity Plus: CASM3C Assay for Tissue Factor Biomarker Activity (AID 2283052); details: primary human coronary artery smooth muscle cells; actives raise or lower the signal;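 also: cell surface tissue factor protein level read by ELISA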
# [2] = read-out: Interferon-gamma inducible Protein 10 (IP10), CXCL10 (gene 3627); test: BSK_hDFCGF_IP10: BioMAP Diversity Plus: hDFCGF Assay for Interferon-gamma inducible Protein 10 (IP10) Biomarker Activity (AID 2283053); details: primary human foreskin fibroblasts; actives raise or lower the signal
# How it was run: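 Primary human foreskin fibroblasts exposed to chemicals for 24 h. IP-10 measured by ELISA; changes fitted bidirectionally against DMSO baseline.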
# [3] = read-out: Urokinase-type plasminogen activator receptor (uPAR), PLAUR (gene 5329); test: BSK_CASM3C_uPAR: BioMAP Diversity Plus: CASM3C Assay for Urokinase-type plasminogen activator receptor (uPAR) Biomarker Activity (AID 2283054); details: primary human coronary artery smooth muscle cells; actives raise or lower the signal;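 also: cell-surface uPAR protein level quantified by ELISA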
# [4] = read-out: Vascular cell adhesion molecule 1 (VCAM1), VCAM1 (gene 7412); test: BSK_CASM3C_VCAM1: BioMAP Diversity Plus: CASM3C Assay for Vascular cell adhesion molecule 1 (VCAM1) Biomarker Activity (AID 2283055); details: primary human coronary artery smooth muscle cells; actives raise or lower the signal;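 also: VCAM-1 protein level quantified by ELISA on the cells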
# [5] = read-out: Collagen III, COL3A1 (gene 1281); test: BSK_hDFCGF_CollagenIII: BioMAP Diversity Plus: hDFCGF Assay for Collagen III Biomarker Activity (AID 2283056); details: primary human foreskin fibroblasts; actives raise or lower the signal
# How it was run: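 Human foreskin fibroblast primary cultures sampled 24 h after dosing; Collagen III quantified by ELISA. Signal fitted bidirectionally against DMSO baseline.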
# [6] = read-out: Epidermal growth factor receptor (EGFR), EGFR (gene 1956); test: BSK_hDFCGF_EGFR: BioMAP Diversity Plus: hDFCGF Assay for Epidermal growth factor receptor (EGFR) Biomarker Activity (AID 2283057); details: primary human foreskin fibroblasts; actives raise or lower the signal
# How it was run: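 Primary human foreskin fibroblasts (hDFCGF system), sampled 24 h after dosing; EGFR quantified by ELISA. Bidirectional fit relative to DMSO baseline; SRB total-protein staining in parallel cultures for cytotoxicity.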
# [7] = BSK_hDFCGF_Proliferation: Cell Proliferation Assessment in the BioMAP Diversity Plus: hDFCGF Assay (AID 2283059); details: primary human foreskin fibroblasts;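 also: curves fitted for both rise and fall of signal versus DMSO baseline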
# How it was run: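 Total protein read at 560 nm after 0.1% SRB staining of TCA-fixed human skin fibroblasts, […]. Activity is fitted in both directions relative to DMSO as baseline.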
# [8] = read-out: Macrophage colony-stimulating factor (MCSF), CSF1 (gene 1435); test: BSK_hDFCGF_MCSF: BioMAP Diversity Plus: hDFCGF Assay for Macrophage colony-stimulating factor (MCSF) Biomarker Activity (AID 2283060); details: primary human foreskin fibroblasts; actives raise or lower the signal
# How it was run: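 Human foreskin fibroblast primary cultures; M-CSF measured by ELISA 24 hours after chemical dosing. Bidirectional fitting relative to DMSO, with overt cytotoxicity tracked by parallel SRB total-protein staining (0.1% SRB, 10% TCA fixation, 560 nm).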
# [9] = BSK_hDFCGF_SRB: Viability Assessment in the BioMAP Diversity Plus: hDFCGF Assay (AID 2283061); details: primary human foreskin fibroblasts;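 also: cells exposed to compound for 24 h before the read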
# How it was run: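 Human foreskin fibroblasts in 96-well plates were treated 24 h. Total protein was measured by 0.1% SRB staining after 10% TCA fixation, read at 560 nm. Data were fitted bidirectionally against DMSO.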
# [10] = read-out: Interleukin-8 (IL8), CXCL8 (gene 3576); test: BSK_hDFCGF_IL8: BioMAP Diversity Plus: hDFCGF Assay for Interleukin-8 (IL8) Biomarker Activity (AID 2283058); details: primary human foreskin fibroblasts; actives raise or lower the signal
# How it was run: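 Primary human foreskin fibroblasts (hDFCGF system) dosed with chemical; IL-8 measured by ELISA 24 hours later. Bidirectional curve fitting relative to DMSO baseline; cytotoxicity tracked in parallel cultures by SRB total protein staining.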
compound,measurement,setting,value
COCCOC[C@H](CC1(C(=O)NC2CCC(C(=O)O)CC2)CCCC1)C(=O)Oc1ccc2c(c1)CCC2 (some centres not stated),outcome,[1],inactive
same,outcome,[2],inactive
same,outcome,[3],inactive
same,outcome,[4],inactive
same,outcome,[5],inactive
same,outcome,[6],inactive
same,outcome,[7],inactive
same,outcome,[8],inactive
same,outcome,[9],inactive
Cc1ccc(C)c(C)c1,outcome,[1],inactive
same,outcome,[2],inactive
same,outcome,[3],inactive
same,outcome,[4],inactive
same,outcome,[5],inactive
same,outcome,[6],inactive
same,outcome,[7],inactive
same,outcome,[8],inactive
same,outcome,[9],inactive
CCOc1ccc2c(c1)C(C)=CC(C)(C)N2,outcome,[1],inactive
same,AC50,[2],20 µM (active)
same,outcome,[3],inactive
same,outcome,[4],inactive
same,AC50,[5],15.1 µM (active)
same,outcome,[6],inactive
same,AC50,[7],24.3 µM (active)
same,AC50,[8],6.14 µM (active)
same,outcome,[9],inactive
COc1cc(-c2nc(NC(=O)c3cc4cc(C)cc(C)c4n3CC(=O)O)sc2CCC2CCCCC2)c(OC)cc1Cl,outcome,[1],inactive
same,AC50,[2],0.46 µM (active)
same,AC50,[3],6.56 µM (active)
same,AC50,[4],10.2 µM (active)
same,AC50,[5],0.203 µM (active)
same,outcome,[6],inactive
same,AC50,[7],0.128 µM (active)
same,AC50,[8],0.42 µM (active)
CC1(C)CC(N=C=O)CC(C)(CN=C=O)C1 (configuration not stated),outcome,[1],inactive
same,outcome,[2],inactive
same,outcome,[3],inactive
same,outcome,[4],inactive
same,outcome,[5],inactive
same,outcome,[6],inactive
same,outcome,[7],inactive
same,outcome,[8],inactive
Nc1ccc2c(c1)C(=O)c1ccccc1C2=O,outcome,[1],inactive
same,outcome,[2],inactive
same,AC50,[3],20 µM (active)
same,outcome,[4],inactive
same,outcome,[5],inactive
same,outcome,[6],inactive
same,AC50,[7],4.98 µM (active)
same,outcome,[8],inactive
same,outcome,[9],inactive
CN1CCN(Cc2cc(-c3ccc4[nH]c(=O)oc4c3)co2)[C@@H](c2ccc(F)cc2)C1,outcome,[1],inactive
same,outcome,[2],inactive
same,outcome,[3],inactive
same,outcome,[4],inactive
same,outcome,[5],inactive
same,outcome,[6],inactive
same,AC50,[7],17.6 µM (active)
same,AC50,[8],8.77 µM (active)
CCNc1cccc(C)c1,outcome,[1],inactive
same,outcome,[2],inactive
same,outcome,[3],inactive
same,outcome,[4],inactive
same,outcome,[5],inactive
same,outcome,[6],inactive
same,outcome,[7],inactive
same,outcome,[8],inactive
same,outcome,[9],inactive
Cc1ccc(C)c(O)c1C,outcome,[1],inactive
same,outcome,[2],inactive
same,outcome,[3],inactive
same,outcome,[4],inactive
same,outcome,[6],inactive
same,outcome,[10],inactive
same,outcome,[7],inactive
same,outcome,[8],inactive
COc1cc(S(=O)(=O)O)c(C)cc1N=Nc1c(O)ccc2cc(S(=O)(=O)O)ccc12,outcome,[1],inactive
same,outcome,[2],inactive
same,outcome,[3],inactive
same,outcome,[4],inactive
same,outcome,[6],inactive
same,outcome,[10],inactive
same,outcome,[7],inactive
same,outcome,[8],inactive
same,outcome,[9],inactive
NCC1(Cc2noc(=O)[nH]2)CCCCC1,outcome,[1],inactive
same,outcome,[2],inactive
same,outcome,[3],inactive
same,outcome,[4],inactive
same,outcome,[6],inactive
same,outcome,[10],inactive
same,outcome,[7],inactive
same,outcome,[8],inactive
same,outcome,[9],inactive
O=C(OCCCCCOC(=O)c1ccccc1)c1ccccc1,outcome,[1],inactive
same,outcome,[2],inactive
same,outcome,[3],inactive
same,outcome,[4],inactive
same,outcome,[6],inactive
same,outcome,[10],inactive
same,outcome,[7],inactive
same,outcome,[8],inactive
same,outcome,[9],inactive
Cc1ccc(Cl)cc1,outcome,[1],inactive
same,outcome,[2],inactive
same,outcome,[3],inactive
same,outcome,[4],inactive
same,outcome,[6],inactive
same,AC50,[7],0.148 µM (active)
same,outcome,[8],inactive
Cc1cccc([N+](=O)[O-])c1C,outcome,[1],inactive
same,outcome,[2],inactive
same,outcome,[3],inactive
same,outcome,[4],inactive
same,outcome,[6],inactive
same,outcome,[10],inactive
same,outcome,[7],inactive
same,outcome,[8],inactive
same,outcome,[9],inactive
Nc1ccc(S(=O)(=O)c2ccc(N)cc2)cc1,outcome,[1],inactive
same,outcome,[2],inactive
same,outcome,[3],inactive
same,outcome,[4],inactive
same,outcome,[6],inactive
same,outcome,[10],inactive
same,outcome,[7],inactive
same,outcome,[8],inactive
same,outcome,[9],inactive
COc1ccc(S(=O)(=O)N2C(=O)[C@@](c3ccccc3OC)(N3C[C@H](O)C[C@H]3C(=O)N(C)C)c3cc(Cl)ccc32)c(OC)c1,outcome,[1],inactive
same,outcome,[2],inactive
same,outcome,[3],inactive
same,outcome,[4],inactive
same,outcome,[6],inactive
same,AC50,[7],30.5 µM (active)
same,outcome,[8],inactive
same,AC50,[9],26.5 µM (active)
Cc1ccc(N(C)C)cc1,outcome,[1],inactive
same,outcome,[2],inactive
same,outcome,[3],inactive
same,outcome,[4],inactive
same,outcome,[6],inactive
same,outcome,[7],inactive
same,outcome,[8],inactive
same,outcome,[9],inactive
CC(=O)C(C)=CC1C(C)=CCCC1(C)C (configuration not stated),outcome,[1],inactive
same,outcome,[2],inactive
same,outcome,[3],inactive
same,outcome,[4],inactive
same,outcome,[6],inactive
same,outcome,[7],inactive
same,outcome,[8],inactive
